The source of these data is PubChem BioAssay AID602357 (National Center for Advancing Translational Sciences (NCATS), 2012).

Records with an inconclusive call do not appear. A number with no mark means an inactive call. The source made the active and inactive calls. The call rests on the fitted dose curve; in most records, active means well fitted inhibition curve with a large enough effect; inconclusive means small, poorly fitted or top-dose-only effect; inactive means no such curve, though single readings can be large or run the other way.

Luciferin 4-monooxygenase (Photinus pyralis), sequence (P08659 whole entry, looked up): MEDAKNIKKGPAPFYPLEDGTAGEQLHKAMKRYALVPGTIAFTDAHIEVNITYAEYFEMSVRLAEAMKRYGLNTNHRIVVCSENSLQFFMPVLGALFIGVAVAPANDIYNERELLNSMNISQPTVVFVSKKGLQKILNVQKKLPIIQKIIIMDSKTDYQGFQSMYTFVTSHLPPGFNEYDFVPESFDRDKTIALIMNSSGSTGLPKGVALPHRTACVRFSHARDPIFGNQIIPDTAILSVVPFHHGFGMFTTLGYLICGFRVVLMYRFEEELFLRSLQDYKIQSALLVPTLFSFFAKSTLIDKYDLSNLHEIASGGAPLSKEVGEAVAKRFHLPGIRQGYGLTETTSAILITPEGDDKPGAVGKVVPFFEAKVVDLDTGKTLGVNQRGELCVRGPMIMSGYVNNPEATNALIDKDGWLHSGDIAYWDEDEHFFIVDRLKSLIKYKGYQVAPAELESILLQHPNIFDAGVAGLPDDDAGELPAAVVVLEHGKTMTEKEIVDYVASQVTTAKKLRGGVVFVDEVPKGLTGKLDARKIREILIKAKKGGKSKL

The test concerns the target Luciferin 4-monooxygenase (Photinus pyralis) (UniProt P08659). The test can be described thus: FLuc inhibitory activity for the follow-up compounds in a biochemical assay with Km concentrations of substrate. The note with it: purified FLuc, Km substrates, luminescence; series mostly up to 57.5 µM; activity change, negative = inhibition: at the top concentration. In a few lines: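 qHTS: compounds titrated 12 points (~60 uM to 0.3 nM) against 10 uM D-luciferin and 10 uM ATP. Reaction started with 10 nM enzyme in Tris acetate pH 7.5 buffer with Mg acetate, Tween-20, BSA; luminescence imaged.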
As to `Cc1ccc2sc(-c3ccc(NC(=O)c4cc(-n5cnnc5)ccc4Cl)cc3)nc2c1`, the Potency was 6.51 µM (active).

As for `O=C(O)c1cccc(NC(=O)c2ccc(COc3ccc(Cl)cc3)cc2)c1`, the Potency is 3.66 µM (active).

As for `COc1cc(C(=O)Nc2cc(C)c(O)c(-c3nc4ccccc4s3)c2)cc(OC)c1OC`, the “activity change, negative = inhibition” value is -10.3%.

In the case of `O=C(Nc1ccccc1-c1nc2ccccc2s1)c1ccc(Br)o1`, the “activity change, negative = inhibition” value is -1.3%.

Turning to `CCOc1ccc2nc(NC(=O)c3ccccc3)sc2c1`, the Potency was 0.326 µM (active).

In the case of `O=C(Nc1ccccc1C(=O)O)c1cc(S(=O)(=O)Nc2ccccc2)ccc1Cl`, the “activity change, negative = inhibition” value is -3.72%.

`O=C(O)c1ccc(NC(=O)c2cc(S(=O)(=O)N3CCCCC3)c(Cl)cc2Cl)cc1`: the “activity change, negative = inhibition” value is 8.63%.

Consider `CCCC(=O)Nc1nc2ccc(OCC)cc2s1`, for which the Potency was 13 µM (active).

In the case of `O=C(Nc1ccccc1C(=O)O)c1ccc(NC(=O)C2CCCO2)cc1` (configuration not stated), the Potency was 16.3 µM (active).

In the case of `COc1ccc(NS(=O)(=O)c2cccc(C(=O)Nc3ccccc3C(=O)O)c2)cc1`, the “activity change, negative = inhibition” value was -6.02%.

On to `CN=c1scc(-c2ccccc2F)n1/N=C/c1ccc[nH]1`, for which the Potency is 0.0461 µM (active).

For the molecule `CC(=O)Oc1ccc(C(=O)Nc2ccccc2C(=O)Nc2ccc(C(=O)O)cc2)cc1`, the Potency is 5.8 µM (active).

Consider `Cc1ccc(C(=O)O/N=C(\N)c2ccccn2)c(Cl)c1`, for which the Potency was 0.0146 µM (active).

`CC(C)CC(=O)Nc1cccc(C(=O)Nc2ccccc2C(=O)O)c1`: the Potency is 18.3 µM (active).

Consider `O=C(Nc1ccccc1C(=O)O)c1cccc(NC(=O)c2ccc(Br)o2)c1`, for which the Potency is 23.1 µM (active).

Consider `O=C(O)c1cccc(NC(=O)c2cccc(S(=O)(=O)N3CCc4ccccc4C3)c2)c1`, for which the Potency was 36.6 µM (active).

As to `Nc1ccccc1C(=O)Nc1cccc(C(=O)O)c1`, the Potency is 2.06 µM (active).
